Screen size: about 410,000 compounds; about 820 (0.2%) were called active. Another 2% or so got no clear call; they are omitted. The entries come from a sample that favours actives as a whole. Values without a mark were called inactive. Calls come from the whole dose curve; as a rule, active = well fitted activation curve with a large enough effect; inconclusive = small, poorly fitted or top-dose-only effect; inactive = flat fitted curve, though single readings scatter; cell line not stated here.
Experiment: A Quantitative High throughput Screen to Identify Chemical Modulators of PINK1 Expression; note: nearly all actives have a fitted effect of over 65% in size; for activation (PINK1 increase): % of control where 0% means no effect
Conditions: PINK1 immunofluorescence, high-content cytometry, 24 h; series mostly up to 76.6 µM; activation (PINK1 increase): at the top concentration
Source text: The overall goal of this project is to develop new tools for understanding and treating the mitochondrial basis for neurodegenerative disease such as Parkinson's disease (PD). The PINK1 campaign was developed from recent data pointing towards mitochondrial dysfunction as a major contributor to dopaminergic neuron loss. The discovery of PINK1/Parkin mediated mitophagy has highlighted the potential for mitochondrial quality control as a novel target for therapeutic intervention. […] A second aim of this project is the development of chemical probes to study the mechanics of mitochondrial quality control. As the PINK1/Parkin mitophagy pathway is a relative recent discovery, no specific chemical probes are available that modulate the process. Presently, only crude tools that cause nonspecific mitochondrial damage are available. To advance the understanding of mitophagy, specific, well characterized chemicals that target various steps of mitophagy regulation need to be developed. New chemical probes may have the ability to dynamically manipulate mitophagy in model organisms such as rodents and zebrafish, advancing our understanding of the process in development and disease. This HTS campaign seeks to discover an activator of PINK1 expression by modulation at the level of post-translational processing.
The PINK1 assay determines the amount and localization of PINK1 protein in a cell using a combination of immunofluorescence and cell staining. The goal of the assay is to determine small molecules that can increase the expression of Pink1 on or inside the cell's mitochondria (ideally without mitochondrial depolarization) using a stable cell line. Since PINK1 protein is rapidly degraded in un-perturbed cells, compounds that induce the enhancement of PINK1 protein expression are identified by determining PINK1 immunofluorescence in conjunction with a mitochondrial, cell, and nuclear marker post fixation. To facilitate rapid high content screening, the primary assay is run in a decision-based HTS mode where compound titration data collected by laser-scanning microplate cytometers is processed and only promising compound series are passed off for high content drill down.
1 Add cells to black, clear-bottom, low-base 1536-well plates 6 uL (250 cells/well)
2 Incubate in TC incubator (12 hours)
3 Pin compounds or DMSO controls 23 nL (5 concentrations per compound set)
4 Dispense CCCP to control columns
5 Incubate in TC incubator 24 hours
6 Aspirate media and fix cells (5 uL of fixative containing nuclear dye)
7 Incubate 15 minutes at RT
8 Wash in PBSTween (12 uL/well)
9 Wash in PBSTriton (12 uL/well)
10 Aspirate wash and add Blocking buffer (4 uL/well)
12 Aspirate block and add primary antibodies 3.5 (uL/well)
13 Incubate 12 hours at 10 degrees C
14 Wash in PBSTween-20 two times (12 uL/well)
15 Aspirate wash and add secondary antibodies (12 uL/well)
17 Wash in PBSTween (12 uL/well)
18 Wash in PBSTween with cell stain (12 uL/well)
19 Read plates on Acumen EX3 and determine Wells2Cells coordinates
Potency is the fitted concentration of half-maximal effect.

**Q.** With CCOc1ccc(-c2cc(C)[n+](CCN(CC)CC)c(-c3ccc(OCC)cc3)c2)cc1 as the compound, how does the Potency read?
**A.** 15.8 µM (active)

**Q.** Which “activation (PINK1 increase)” value does the source give for COc1cc([C@@H]2c3cc4c(cc3[C@H](OC(C)=O)[C@H]3COC(=O)[C@H]23)OCO4)cc(OC)c1OC here?
**A.** 6.21%

**Q.** Which “activation (PINK1 increase)” value does the source give for COc1cccc(-c2ccc(O)c(CNC3CN4CCC3CC4)c2)n1 (centres undefined) here?
**A.** -0.604%

**Q.** With Cn1cc(/C=C/c2nc3ccccc3c(=O)n2-c2ccccc2)c2ccccc21 as the compound, how does the “activation (PINK1 increase)” value read?
**A.** 3.72%

**Q.** For CCc1nc2ccccc2c(=O)n1-c1cccc(OC)c1, which “activation (PINK1 increase)” value is on record?
**A.** -3.42% [at 38.3 µM]

**Q.** With COc1cccc(N2C(=O)NC(=O)/C(=C\c3cn(C)c4ccccc34)C2=O)c1 as the compound, how does the Potency read?
**A.** 39.8 µM (active)

**Q.** For N#Cc1c(Cl)c(Cl)c(Cl)c(C#N)c1Cl, which “activation (PINK1 increase)” value is on record?
**A.** 12.1%

**Q.** With c1ccc(CN2CC[C@@]3(CCCNC3)C2)cc1 as the compound, how does the “activation (PINK1 increase)” value read?
**A.** -1.39%

**Q.** For c1ccc(N2CC[C@@]3(CCCNC3)C2)nc1, which “activation (PINK1 increase)” value is on record?
**A.** -0.11%
